Data taken from the supplement of paper PMC11732987, “Enantioselective OTUD7B fragment discovery through chemoproteomics screening and high-throughput optimisation” (Communications Chemistry, 2025).

Compound: OC1CN(Cc2sccc12)C(=O)CCl
Assay: log2 ratio of Biotin-Ahx-Ub-VS probe labelling (compound/DMSO); higher = less target engagement, active = hit call of the paper (q ≤ 0.05, log2 ratio ≤ -1)
Details: compound concentration: 50uM; treatment time: 3 h
Description: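 Round 2 competitive ABPP in HEK293T lysate. Purified HTC-D2B compounds were tested at 50 and 200 µM for 3 h, followed by Biotin-Ahx-Ub-VS enrichment and diaPASEF LC-MS/MS. Values are the average log2 ratio (compound/DMSO) from an unpaired t-test (n=3 treated, n=26 DMSO).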

Chain of UniProt Q9UGI0 (Q9UGI0 whole entry): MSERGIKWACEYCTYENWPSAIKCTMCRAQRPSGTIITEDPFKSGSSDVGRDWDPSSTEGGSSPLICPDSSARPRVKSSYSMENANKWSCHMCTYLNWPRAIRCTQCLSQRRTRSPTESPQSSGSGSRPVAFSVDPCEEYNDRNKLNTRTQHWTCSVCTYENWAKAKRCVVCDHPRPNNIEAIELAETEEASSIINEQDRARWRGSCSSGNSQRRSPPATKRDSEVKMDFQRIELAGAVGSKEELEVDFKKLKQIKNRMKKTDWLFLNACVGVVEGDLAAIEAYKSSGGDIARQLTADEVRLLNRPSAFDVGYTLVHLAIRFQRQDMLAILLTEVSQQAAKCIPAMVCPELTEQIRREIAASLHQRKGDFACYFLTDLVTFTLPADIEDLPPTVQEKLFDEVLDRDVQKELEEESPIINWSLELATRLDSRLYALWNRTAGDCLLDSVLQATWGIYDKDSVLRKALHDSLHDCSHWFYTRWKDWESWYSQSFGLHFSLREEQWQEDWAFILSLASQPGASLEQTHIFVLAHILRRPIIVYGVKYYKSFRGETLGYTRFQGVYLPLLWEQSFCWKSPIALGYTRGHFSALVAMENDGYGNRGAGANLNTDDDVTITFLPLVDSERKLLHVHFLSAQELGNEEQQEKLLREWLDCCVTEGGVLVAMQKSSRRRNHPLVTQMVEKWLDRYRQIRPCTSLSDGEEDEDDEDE
Chain of UniProt Q92560 (Q92560 whole entry): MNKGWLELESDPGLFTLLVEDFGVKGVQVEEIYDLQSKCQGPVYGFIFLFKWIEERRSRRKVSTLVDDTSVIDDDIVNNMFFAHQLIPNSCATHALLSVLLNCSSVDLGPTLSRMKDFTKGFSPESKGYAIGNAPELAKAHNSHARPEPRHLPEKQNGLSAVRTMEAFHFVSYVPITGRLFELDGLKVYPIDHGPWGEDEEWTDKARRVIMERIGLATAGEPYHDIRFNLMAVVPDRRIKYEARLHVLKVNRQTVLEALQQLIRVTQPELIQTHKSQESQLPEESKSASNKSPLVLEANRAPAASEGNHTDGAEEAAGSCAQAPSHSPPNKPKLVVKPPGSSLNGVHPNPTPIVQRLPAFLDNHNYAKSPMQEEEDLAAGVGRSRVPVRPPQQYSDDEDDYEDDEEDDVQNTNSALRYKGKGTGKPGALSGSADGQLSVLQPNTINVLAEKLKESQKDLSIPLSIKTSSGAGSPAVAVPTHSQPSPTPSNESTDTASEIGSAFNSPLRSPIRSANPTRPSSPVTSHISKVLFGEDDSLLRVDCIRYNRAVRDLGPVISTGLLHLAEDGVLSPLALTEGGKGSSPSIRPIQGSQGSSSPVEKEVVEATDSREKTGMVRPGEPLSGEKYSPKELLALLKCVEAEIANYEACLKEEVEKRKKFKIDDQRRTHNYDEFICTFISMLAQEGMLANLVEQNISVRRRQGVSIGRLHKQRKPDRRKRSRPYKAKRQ
Chain of UniProt Q96RU2 (Q96RU2 whole entry): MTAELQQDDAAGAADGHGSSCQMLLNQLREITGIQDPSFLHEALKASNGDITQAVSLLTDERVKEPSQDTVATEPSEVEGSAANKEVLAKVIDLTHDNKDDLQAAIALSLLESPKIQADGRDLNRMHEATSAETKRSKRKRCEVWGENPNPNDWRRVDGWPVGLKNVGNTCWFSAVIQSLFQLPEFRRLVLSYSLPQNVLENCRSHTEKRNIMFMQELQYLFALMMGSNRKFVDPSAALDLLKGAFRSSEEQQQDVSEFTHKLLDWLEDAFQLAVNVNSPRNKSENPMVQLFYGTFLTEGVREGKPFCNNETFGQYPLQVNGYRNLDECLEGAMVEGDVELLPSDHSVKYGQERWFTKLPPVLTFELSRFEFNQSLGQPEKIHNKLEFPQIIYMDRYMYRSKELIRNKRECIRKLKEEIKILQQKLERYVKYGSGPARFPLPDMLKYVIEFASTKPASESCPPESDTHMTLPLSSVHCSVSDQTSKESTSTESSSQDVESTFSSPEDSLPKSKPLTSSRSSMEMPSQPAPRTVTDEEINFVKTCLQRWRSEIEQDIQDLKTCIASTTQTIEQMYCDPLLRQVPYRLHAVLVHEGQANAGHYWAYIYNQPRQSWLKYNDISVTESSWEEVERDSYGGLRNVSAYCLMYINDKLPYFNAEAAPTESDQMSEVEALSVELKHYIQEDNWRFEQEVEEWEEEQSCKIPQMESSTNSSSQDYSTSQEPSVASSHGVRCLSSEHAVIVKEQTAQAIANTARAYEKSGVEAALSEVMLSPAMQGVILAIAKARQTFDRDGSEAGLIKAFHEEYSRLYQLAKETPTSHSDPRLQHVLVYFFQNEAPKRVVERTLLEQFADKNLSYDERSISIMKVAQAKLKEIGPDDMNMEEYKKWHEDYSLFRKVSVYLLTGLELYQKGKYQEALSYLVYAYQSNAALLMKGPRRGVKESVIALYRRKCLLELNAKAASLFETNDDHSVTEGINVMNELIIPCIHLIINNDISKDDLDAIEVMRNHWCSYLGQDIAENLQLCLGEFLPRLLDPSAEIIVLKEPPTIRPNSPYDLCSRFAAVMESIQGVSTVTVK
Chain of UniProt Q93009 (Q93009 whole entry, looked up): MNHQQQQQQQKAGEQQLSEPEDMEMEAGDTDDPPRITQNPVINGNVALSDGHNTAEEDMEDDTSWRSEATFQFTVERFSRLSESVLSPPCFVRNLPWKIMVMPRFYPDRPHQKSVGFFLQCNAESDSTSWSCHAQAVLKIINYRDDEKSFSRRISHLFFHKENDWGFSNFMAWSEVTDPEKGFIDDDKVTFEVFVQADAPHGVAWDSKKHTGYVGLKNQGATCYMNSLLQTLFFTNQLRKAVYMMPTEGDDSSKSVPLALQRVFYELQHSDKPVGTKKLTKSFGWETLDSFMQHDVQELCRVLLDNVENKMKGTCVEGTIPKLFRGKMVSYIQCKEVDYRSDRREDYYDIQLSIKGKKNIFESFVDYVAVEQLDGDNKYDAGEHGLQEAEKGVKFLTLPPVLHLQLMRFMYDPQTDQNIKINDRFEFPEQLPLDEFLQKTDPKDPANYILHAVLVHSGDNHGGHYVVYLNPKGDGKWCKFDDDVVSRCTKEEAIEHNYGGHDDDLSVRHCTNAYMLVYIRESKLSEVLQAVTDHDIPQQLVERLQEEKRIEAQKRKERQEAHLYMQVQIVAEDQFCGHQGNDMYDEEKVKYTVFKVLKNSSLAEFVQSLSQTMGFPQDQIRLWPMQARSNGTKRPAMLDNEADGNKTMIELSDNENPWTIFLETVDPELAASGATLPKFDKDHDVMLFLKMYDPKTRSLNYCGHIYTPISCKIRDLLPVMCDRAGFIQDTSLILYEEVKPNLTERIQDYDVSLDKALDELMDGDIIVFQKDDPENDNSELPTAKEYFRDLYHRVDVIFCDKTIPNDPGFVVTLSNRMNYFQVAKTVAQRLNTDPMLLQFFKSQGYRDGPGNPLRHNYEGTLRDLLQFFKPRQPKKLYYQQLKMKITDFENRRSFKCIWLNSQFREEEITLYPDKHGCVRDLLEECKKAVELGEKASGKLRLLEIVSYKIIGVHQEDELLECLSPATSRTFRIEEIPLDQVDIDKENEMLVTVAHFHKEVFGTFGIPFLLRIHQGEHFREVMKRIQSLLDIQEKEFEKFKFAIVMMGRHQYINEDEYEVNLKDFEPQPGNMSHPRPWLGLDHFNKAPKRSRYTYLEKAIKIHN
Chain of UniProt Q9NP73 (Q9NP73 whole entry): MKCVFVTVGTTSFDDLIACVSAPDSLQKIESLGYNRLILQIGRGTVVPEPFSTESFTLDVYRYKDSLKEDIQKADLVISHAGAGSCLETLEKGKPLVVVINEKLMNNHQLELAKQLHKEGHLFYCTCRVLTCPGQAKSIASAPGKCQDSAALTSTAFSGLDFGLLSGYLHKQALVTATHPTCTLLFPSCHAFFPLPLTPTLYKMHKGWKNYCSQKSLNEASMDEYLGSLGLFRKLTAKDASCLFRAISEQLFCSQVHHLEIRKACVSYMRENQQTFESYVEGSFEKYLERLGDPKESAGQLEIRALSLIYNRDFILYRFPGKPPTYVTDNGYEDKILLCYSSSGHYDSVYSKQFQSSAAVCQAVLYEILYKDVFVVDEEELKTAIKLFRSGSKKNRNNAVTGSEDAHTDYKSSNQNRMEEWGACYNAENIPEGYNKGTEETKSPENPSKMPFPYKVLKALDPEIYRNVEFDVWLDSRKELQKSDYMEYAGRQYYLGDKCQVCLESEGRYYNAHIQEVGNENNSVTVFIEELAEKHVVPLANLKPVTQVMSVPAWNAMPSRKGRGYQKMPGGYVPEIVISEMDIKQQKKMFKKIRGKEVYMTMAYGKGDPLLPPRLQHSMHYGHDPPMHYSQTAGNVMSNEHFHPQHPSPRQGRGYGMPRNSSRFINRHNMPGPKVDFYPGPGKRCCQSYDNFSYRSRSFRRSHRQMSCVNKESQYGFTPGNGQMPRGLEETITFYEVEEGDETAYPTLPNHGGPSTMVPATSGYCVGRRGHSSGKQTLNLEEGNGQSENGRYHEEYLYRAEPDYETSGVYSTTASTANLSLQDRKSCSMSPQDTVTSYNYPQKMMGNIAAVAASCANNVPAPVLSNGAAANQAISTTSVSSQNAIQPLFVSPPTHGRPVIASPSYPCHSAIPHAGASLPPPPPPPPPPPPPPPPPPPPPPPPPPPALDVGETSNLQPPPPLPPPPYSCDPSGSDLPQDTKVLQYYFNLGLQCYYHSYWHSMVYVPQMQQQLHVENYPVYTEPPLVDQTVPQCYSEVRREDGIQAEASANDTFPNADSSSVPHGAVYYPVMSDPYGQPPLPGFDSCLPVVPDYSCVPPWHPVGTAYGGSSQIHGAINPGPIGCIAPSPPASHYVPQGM
Chain of UniProt O00487 (O00487 whole entry): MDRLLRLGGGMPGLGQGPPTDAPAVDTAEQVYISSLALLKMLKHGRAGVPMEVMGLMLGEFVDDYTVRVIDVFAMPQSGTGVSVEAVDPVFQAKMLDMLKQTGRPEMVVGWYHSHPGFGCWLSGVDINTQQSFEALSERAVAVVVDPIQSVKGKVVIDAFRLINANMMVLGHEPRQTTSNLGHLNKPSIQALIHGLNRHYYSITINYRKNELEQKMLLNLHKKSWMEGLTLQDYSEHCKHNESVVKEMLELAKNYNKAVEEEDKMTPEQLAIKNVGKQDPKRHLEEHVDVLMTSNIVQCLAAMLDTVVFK

log2 ratio of Biotin-Ahx-Ub-VS probe labelling, inactive:
OTUD6B (UniProt Q8N6M0) -0.139
UniProt P51784 0.0374
USP9X (UniProt Q93008) 0.00293
USP7 (UniProt Q93009) -0.155
UniProt Q9UGI0 -0.451
USP42 (UniProt Q9H9J4) -0.224
BAP1 (UniProt Q92560) -0.416
UniProt Q70EL2 0.0417
VCPIP1 (UniProt Q96JH7) -0.309
ALG13 (UniProt Q9NP73) 0.00409
USP14 (UniProt P54578) -0.385
COPS5 (UniProt Q92905) 0.136
USP4 (UniProt Q13107) -0.154
USP54 (UniProt Q70EL1) 0.561
USP19 (UniProt O94966) -0.389
UniProt O00487 0.0337
USP16 (UniProt Q9Y5T5) -0.903
FAM105A (UniProt Q9NUU6) -0.0183
USP34 (UniProt Q70CQ2) -0.156
USP28 (UniProt Q96RU2) -0.0634

Same assay, conditions: compound concentration: 200uM; treatment time: 3 h

log2 ratio of Biotin-Ahx-Ub-VS probe labelling, inactive:
OTUD6B (UniProt Q8N6M0) -0.239
UniProt P51784 -0.0603
USP9X (UniProt Q93008) -0.116
USP7 (UniProt Q93009) -0.426
USP42 (UniProt Q9H9J4) 0.0756
BAP1 (UniProt Q92560) -0.818
UniProt Q70EL2 -0.242
VCPIP1 (UniProt Q96JH7) -0.285
ALG13 (UniProt Q9NP73) -0.0817
USP14 (UniProt P54578) -0.604
COPS5 (UniProt Q92905) -0.0875
USP4 (UniProt Q13107) 0.0977
USP54 (UniProt Q70EL1) -0.559
USP19 (UniProt O94966) -0.703
UniProt O00487 -0.128
USP16 (UniProt Q9Y5T5) -0.0352
FAM105A (UniProt Q9NUU6) 0.114
USP34 (UniProt Q70CQ2) -0.0909
USP28 (UniProt Q96RU2) -0.321

log2 ratio of Biotin-Ahx-Ub-VS probe labelling, active:
UniProt Q9UGI0 -1.5
